{
  "source": "the supplement of paper PMC9023506",
  "note": "Structures can show the parent of a compound that is named as a salt.",
  "data": [
    {"test_system": "Danio rerio larvae (5 dpf)", "test": "optomotor response to blue moving lines, difference vs DMSO (percentage points (treated minus DMSO)); higher = more of the behaviour than the DMSO vehicle control", "conditions": "10 µM; exposure time: 3 h pre-incubation + 3 h imaging", "procedure": "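5-dpf wild-type zebrafish larvae were imaged in 96-well plates. They were treated with 190 Tocris FDA-approved drugs at 10 µM (1 µl/ml DMSO) for 3 h before and 3 h during imaging at 28.5 °C, 48 larvae per drug. Automated image analysis gave % time moving and optomotor responses. Values are drug group mean minus DMSO vehicle mean (n=844), in percentage points, for 10 behaviours.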", "values": [
      {"smiles": "CCN(Cc1ccncc1)C(=O)C(CO)c1ccccc1", "note": "(stereo not given) [Tropicamide]", "optomotor response to blue moving lines": 0.00192},
      {"smiles": "CCc1nc(N)nc(N)c1-c1ccc(Cl)cc1", "note": "[Pyrimethamine]", "optomotor response to blue moving lines": 15.9},
      {"smiles": "CN(CCOc1ccc(NS(C)(=O)=O)cc1)CCc1ccc(NS(C)(=O)=O)cc1", "note": "[Dofetilide]", "optomotor response to blue moving lines": -7.25},
      {"smiles": "O=C1CCc2ccc(OCCCCN3CCN(c4cccc(Cl)c4Cl)CC3)cc2N1", "note": "[Aripiprazole]", "optomotor response to blue moving lines": -0.0385},
      {"smiles": "CN(C)CCc1c[nH]c2ccc(C[C@H]3COC(=O)N3)cc12", "note": "[Zolmitriptan]", "optomotor response to blue moving lines": 9.9},
      {"smiles": "CCCCCOC(=O)Nc1nc(=O)n([C@@H]2O[C@H](C)[C@@H](O)[C@H]2O)cc1F", "note": "[Capecitabine]", "optomotor response to blue moving lines": 16.5},
      {"smiles": "NS(=O)(=O)Cc1noc2ccccc12", "note": "[Zonisamide]", "optomotor response to blue moving lines": 3.89},
      {"smiles": "Nc1nc(Cl)nc2c1ncn2[C@@H]1O[C@H](CO)[C@@H](O)[C@@H]1F", "note": "[Clofarabine]", "optomotor response to blue moving lines": 4.47},
      {"smiles": "COc1ccccc1OCC(O)CN1CCN(CC(=O)Nc2c(C)cccc2C)CC1", "note": "(stereo not given) [Ranolazine dihydrochloride]", "optomotor response to blue moving lines": 13.8},
      {"smiles": "C[C@]12CC[C@@H]3c4ccc(O)cc4C[C@@H](CCCCCCCCC[S+]([O-])CCCC(F)(F)C(F)(F)F)[C@H]3[C@@H]1CC[C@@H]2O", "note": "(stereo not given in full)", "optomotor response to blue moving lines": 6.07},
      {"smiles": "CC[C@H](C)C(=O)O[C@H]1C[C@@H](C)C=C2C=C[C@H](C)[C@H](CC[C@@H]3C[C@@H](O)CC(=O)O3)[C@H]21", "note": "[Lovastatin]", "optomotor response to blue moving lines": 8.37},
      {"smiles": "CC(C)(C(=O)c1cccnc1)c1cccnc1", "note": "[Metyrapone]", "optomotor response to blue moving lines": -8.19},
      {"smiles": "CCCCNc1cc(C(=O)O)cc(S(N)(=O)=O)c1Oc1ccccc1", "note": "[Bumetanide]", "optomotor response to blue moving lines": 3.8},
      {"smiles": "CN1CCC[C@@H]1Cc1c[nH]c2ccc(CCS(=O)(=O)c3ccccc3)cc12", "note": "[Eletriptan hydrobromide]", "optomotor response to blue moving lines": 5.86},
      {"smiles": "Cc1ccc(N(CC2=NCCN2)c2cccc(O)c2)cc1", "note": "[Phentolamine Mesylate]", "optomotor response to blue moving lines": 16.3},
      {"smiles": "Cc1nc(Nc2ncc(C(=O)Nc3c(C)cccc3Cl)s2)cc(N2CCN(CCO)CC2)n1", "note": "[Dasatinib]", "optomotor response to blue moving lines": -13.1},
      {"smiles": "COc1cc2ncnc(Nc3ccc(F)c(Cl)c3)c2cc1OCCCN1CCOCC1", "note": "[Iressa]", "optomotor response to blue moving lines": 5.63},
      {"smiles": "CC1=Nc2ccc(Cl)cc2S(=O)(=O)N1", "note": "[Diazoxide]", "optomotor response to blue moving lines": 0.0367},
      {"smiles": "Clc1ccc2nsnc2c1NC1=NCCN1", "note": "[Tizanidine hydrochloride]", "optomotor response to blue moving lines": 3.61},
      {"smiles": "C[C@H]1O[C@H](O[C@H]2[C@H](O)[C@@H](O)[C@@H](O[C@H]3[C@H](O)[C@@H](O)C(O)O[C@@H]3CO)O[C@@H]2CO)[C@H](O)[C@@H](O)[C@@H]1N[C@H]1C=C(CO)[C@@H](O)[C@H](O)[C@H]1O", "note": "(stereo not given in full) [Acarbose]", "optomotor response to blue moving lines": 15.5},
      {"smiles": "COc1ccc([C@@H]2Sc3ccccc3N(CCN(C)C)C(=O)[C@@H]2OC(C)=O)cc1", "note": "[Diltiazem hydrochloride]", "optomotor response to blue moving lines": -5.83},
      {"smiles": "CN1CCN2c3ncccc3Cc3ccccc3C2C1", "note": "(stereo not given) [Mirtazapine]", "optomotor response to blue moving lines": -2.95},
      {"smiles": "OCCN(CCO)c1nc(N2CCCCC2)c2nc(N(CCO)CCO)nc(N3CCCCC3)c2n1", "note": "[Dipyridamole]", "optomotor response to blue moving lines": -5.39},
      {"smiles": "Nc1nc(NC2CC2)c2ncn([C@H]3C=C[C@@H](CO)C3)c2n1", "note": "[Abacavir hemisulfate]", "optomotor response to blue moving lines": 2.71},
      {"smiles": "C[C@H]1C[C@@H]2[C@H]([C@@H](O)C[C@@]3(C)[C@H]2CC[C@]3(O)C(=O)CO)[C@@]2(C)C=CC(=O)C=C12", "note": "[Methylprednisolone]", "optomotor response to blue moving lines": 10.6},
      {"smiles": "NS(=O)(=O)c1cc2c(cc1Cl)NC(C1CC3C=CC1C3)NS2(=O)=O", "note": "(stereo not given) [Cyclothiazide]", "optomotor response to blue moving lines": -7.83},
      {"smiles": "CC(C)N(CCCCOCC(=O)NS(C)(=O)=O)c1cnc(-c2ccccc2)c(-c2ccccc2)n1", "note": "[Selexipag]", "optomotor response to blue moving lines": -1.72},
      {"smiles": "CCc1c2c(nc3ccc(OC(=O)N4CCC(N5CCCCC5)CC4)cc13)-c1cc3c(c(=O)n1C2)COC(=O)[C@]3(O)CC", "optomotor response to blue moving lines": 1.97},
      {"smiles": "CCCC1O[C@@H]2C[C@H]3[C@@H]4CCC5=CC(=O)C=C[C@]5(C)[C@H]4[C@@H](O)C[C@]3(C)[C@]2(C(=O)CO)O1", "note": "(stereo not given in full) [Budesonide]", "optomotor response to blue moving lines": 2.29},
      {"smiles": "CC(=O)Oc1cc2c(s1)CCN(C(C(=O)C1CC1)c1ccccc1F)C2", "note": "(stereo not given) [Prasugrel]", "optomotor response to blue moving lines": 3.83},
      {"smiles": "Nc1ncn([C@@H]2O[C@H](CO)[C@@H](O)[C@H]2O)c(=O)n1", "note": "[5-Azacytidine]", "optomotor response to blue moving lines": 8.76},
      {"smiles": "COC(=O)C1=C(C)NC(C)=C(C(=O)OC(C)C)C1c1cccc2nonc12", "note": "(stereo not given) [Isradipine]", "optomotor response to blue moving lines": -11.3},
      {"smiles": "CCOC(=O)N1CCC(=C2c3ccc(Cl)cc3CCc3cccnc32)CC1", "note": "[Loratidine]", "optomotor response to blue moving lines": 6.09},
      {"smiles": "CC(C)COCC(CN(Cc1ccccc1)c1ccccc1)N1CCCC1", "note": "(stereo not given) [Bepridil hydrochloride]", "optomotor response to blue moving lines": 7.44},
      {"smiles": "Cc1ccc(O)c([C@H](CCN(C(C)C)C(C)C)c2ccccc2)c1", "note": "[Tolterodine L-tartrate]", "optomotor response to blue moving lines": 7.18},
      {"smiles": "CC(C)c1ccc2oc3nc(N)c(C(=O)O)cc3c(=O)c2c1", "note": "[Amlexanox]", "optomotor response to blue moving lines": 5.97},
      {"smiles": "CN(CCOc1ccc(CC2SC(=O)NC2=O)cc1)c1ccccn1", "note": "(stereo not given) [Rosiglitazone]", "optomotor response to blue moving lines": -12.4},
      {"smiles": "COc1cc2nccc(Oc3ccc(NC(=O)C4(C(=O)Nc5ccc(F)cc5)CC4)cc3)c2cc1OC", "optomotor response to blue moving lines": -8.79},
      {"smiles": "Clc1ccc(COC(Cn2ccnc2)c2ccc(Cl)cc2Cl)c(Cl)c1", "note": "(stereo not given) [Miconazole nitrate]", "optomotor response to blue moving lines": -7.42},
      {"smiles": "CCOC(=O)c1ncn2c1CN(C)C(=O)c1cc(F)ccc1-2", "note": "[Flumazenil]", "optomotor response to blue moving lines": 11.4}
    ]}
  ]
}
